Data published in PubChem BioAssay (EPA / NIEHS).
Calls of active or inactive are those of the source. How the source made its calls: active means hit-call score of the fitted dose curve at least 0.9, where 1 is the maximum; inactive means score below 0.9.

The compounds below were run on Epidermal growth factor receptor (EGFR), EGFR (gene 1956) (assay: BSK_hDFCGF_EGFR: BioMAP Diversity Plus: hDFCGF Assay for Epidermal growth factor receptor (EGFR) Biomarker Activity (AID 2283057)). Conditions: primary human foreskin fibroblasts; actives raise or lower the signal.
Procedure: BSK_hDFCGF is a cell-based, multiplexed-readout assay that uses foreskin fibroblast, a human skin primary cell, with measurements taken at 24 hours after chemical dosing in a 96-well plate.BSK_hDFCGF_EGFR is an assay component measured in the BSK_hDFCGF assay. It measures EGFR antibody related to regulation of gene expression using ELISA technology.Data from the assay component BSK_hDFCGF_EGFR was analyzed into 1 assay endpoint. This assay endpoint, BSK_hDFCGF_EGFR, was analyzed with bidirectional fitting relative to DMSO as the negative control and baseline of activity. Using a type of binding reporter, gain or loss-of-signal activity can be used to understand changes in the signaling as they relate to the gene EGFR. Furthermore, this assay endpoint can be referred to as a primary readout, because this assay has produced multiple assay endpoints where this one serves a signaling function. To generalize the intended target to other relatable targets, this assay endpoint is annotated to the kinase intended target family, where the subfamily is receptor tyrosine kinase.
The levels of cell surface (or secreted, indicated by the prefix "s") biomarker endpoints were measured by ELISA. Overt cytotoxicity to cells in confluent adherent cultures (all systems other than the BT system) was assessed by measuring total protein levels using sulforhodamine B (SRB) staining in parallel cultures at the time of biomarker measurements, indicated as SRB endpoints. For proliferation assays for adherent cell types, individual cell types are cultured at sub-confluence and relative cell numbers quantified by SRB staining at time points optimized for each system (48 h: 3C and CASM3C systems; 72 h: BT and HDF3CGF systems; 96 h: SAg system). SRB was performed by staining cells with 0.1% SRB after fixation with 10% TCA and reading wells at 560 nm.Viability and proliferation of PBMC (T cells) was quantified by Alamar Blue reduction for the SAg and BT systems. For PBMC viability (referred to as PBMC Cytotoxicity within the assay endpoint names), cells were plated (75,000/well in a 96-well plate) and then chemical samples added for 1 h before addition of activators, SEB and TSST-1 (20 ng/mL final concentration each). Cells were incubated for 90 h. Then, Alamar Blue (20 uL/well) (Invitrogen, Cat DAL1100) was added for 6 h, and the plates were read with a fluorescence microplate reader at 546/580 nm (excitation/emission). For PBMC proliferation, cells were plated and activated as above but incubated for only 16 h prior to addition of Alamar Blue. Plates were read after 6 h.
For `Cc1c2ccccc2c(C)c2c1ccc1ccccc12`, the AC50 was 5.45 µM (active). With `CCCCCCCCCCCCO` the AC50 was 19.8 µM (active). For `O=C(Nc1ccc(Cl)cc1)Nc1ccc(Cl)c(Cl)c1`, the AC50 was 1 µM (active). For `O=C=NCCCCCCN=C=O`, the outcome was “inactive”. For `CN(C)c1ccc(C(=C2C=CC(=[N+](C)C)C=C2)c2ccc(N(C)C)cc2)cc1`, the outcome was “inactive”. With `CO[C@H]1/C=C/O[C@@]2(C)Oc3c(C)c(O)c4c(O)c(c(/C=N/N5CCN(C)CC5)c(O)c4c3C2=O)NC(=O)/C(C)=C\C=C\[C@H](C)[C@H](O)[C@@H](C)[C@@H](O)[C@@H](C)[C@H](OC(C)=O)[C@@H]1C` the outcome was “inactive”. In the case of `CC1(C)NC(=O)N(c2ccc([N+](=O)[O-])c(C(F)(F)F)c2)C1=O`, the outcome is reported as “inactive”. In the case of `Oc1ccccc1`, the outcome is reported as “inactive”. For `O=c1[nH]sc2ccccc12`, the outcome was “inactive”. With `CCCCCCCCCC(=O)O` the outcome was “inactive”. For `CCOC(=O)O[C@H](C)OC(=O)c1ccc2c(c1)cc(C(=O)NC1CCN(C(C)C)CC1)n2Cc1cc(-c2ccc(Cl)s2)on1`, the AC50 was 4.85 µM (active). With `C[C@]12CC[C@@H]3c4ccc(O)cc4CC[C@H]3[C@@H]1CC[C@H]2O` the outcome was “inactive”. `CN(C[C@@H](CC[N+]12CCC(C3CCCCC3)(CC1)CC2)c1ccc(Cl)c(Cl)c1)C(=O)c1cc(C(F)(F)F)cc(C(F)(F)F)c1` was tested, and the AC50 was 5.37 µM (active). With `Cc1cc(F)ccc1-c1cc(N2CC[C@@H](O)[C@H]2CO)ncc1N(C)C(=O)C(C)(C)c1cc(C(F)(F)F)cc(C(F)(F)F)c1` the outcome was “inactive”. In the case of `CCO[Si](CCCNC(N)=O)(OCC)OCC`, the outcome is reported as “inactive”. For `CN1C(=O)CC[C@H]1c1cccnc1`, the outcome was “inactive”. In the case of `CCCCCCCCOC(=O)c1cc(O)c(O)c(O)c1`, the outcome is reported as “inactive”. `CCCCCCCCCCCO` was tested, and the outcome was “inactive”. For `Cc1ccc(C(C)C)cc1`, the outcome was “inactive”. For `CCCCCc1ccc(N)cc1`, the AC50 was 0.0546 µM (active). `Cc1ncc(CO)c(CO)c1O` was tested, and the outcome was “inactive”. For `CC(C)(C)c1csc(-c2cc3cc(OCc4ccccc4CC(=O)O)ccc3o2)n1`, the outcome was “inactive”. With `CC(O)CC(C)(C)O` (stereo not given) the outcome was “inactive”. In the case of `CCN(Cc1cccnc1)C(=O)c1cccc(Cl)c1[C@]1(C)C(=O)N(Cc2ccc(OC)cc2OC)c2ccc(Cl)cc21`, the AC50 is reported as 5.95 µM (active). In the case of `O=C(O)c1ccccc1C(=O)OCc1ccccc1`, the outcome is reported as “inactive”. For `O=c1ccc2ccccc2o1`, the outcome was “inactive”. For `OC12N=C(c3ccccc3)SC1Cc1cc(Cl)ccc12` (stereo not given), the outcome was “inactive”. In the case of `C[C@]12CC[C@@H]3c4ccc(O)cc4CC[C@H]3[C@@H]1CCC2=O`, the outcome is reported as “inactive”. In the case of `CC/C(=C(/CC)c1ccc(O)cc1)c1ccc(O)cc1`, the outcome is reported as “inactive”. For `CN1C(=O)N(c2ccccc2Br)Cc2cnc(Nc3ccc4c(c3)OCC(CO)O4)nc21` (stereo not given), the outcome was “inactive”. For `Cc1oc2c(NC(=O)c3c(Cl)cccc3Cl)cccc2c1C(C)(C)O`, the AC50 was 17.3 µM (active). In the case of `Cc1ccc2oc(CN(Cc3ccccc3)C(=O)Nc3c(F)cc(F)cc3F)c(-c3ccc(Cl)cc3)c2c1`, the outcome is reported as “inactive”. For `CC(C)(c1cc(Br)c(O)c(Br)c1)c1cc(Br)c(O)c(Br)c1`, the outcome was “inactive”. In the case of `CC1=CC(=O)/C(=C(/C)O)C(=O)O1`, the outcome is reported as “inactive”. `CC[C@@H]1C[C@H](N(Cc2cc(C(F)(F)F)cc(C(F)(F)F)c2)C(C)=O)c2cc(C(F)(F)F)ccc2N1C(=O)OC(C)C` was tested, and the outcome was “inactive”. With `Oc1ccc2ccccc2c1` the outcome was “inactive”. In the case of `CCCCCCCCOc1ccc(C(=O)c2ccccc2)c(O)c1`, the outcome is reported as “inactive”. For `COc1cccc([C@H](O)C2CCN(CCc3ccc(F)cc3)CC2)c1OC`, the outcome was “inactive”. With `O=C1O[C@H]([C@@H](O)CO)C(O)=C1O` the outcome was “inactive”. With `Clc1ccccc1C(c1ccccc1)(c1ccccc1)n1ccnc1` the outcome was “inactive”.
